Results as given in PMC4336329 (PLoS ONE, 2015).
About 14,000 (4.5%) of roughly 310,000 compounds showed an effect of 50% or more. Effects have a minus sign here. Shown is part of a subset that was picked to be rich in strong results.

Molecular target: human ether-à-go-go-related gene (hERG) potassium channel (human, UniProt Q12809)
Experiment: primary screen, population patch clamp on CHO cells stably expressing hERG; higher = less effect of the substance
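Also: peak tail current of the secondary pulse compared with the same well before compound.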

Sequence of human ether-à-go-go-related gene (hERG) potassium channel (Q12809 whole entry, looked up): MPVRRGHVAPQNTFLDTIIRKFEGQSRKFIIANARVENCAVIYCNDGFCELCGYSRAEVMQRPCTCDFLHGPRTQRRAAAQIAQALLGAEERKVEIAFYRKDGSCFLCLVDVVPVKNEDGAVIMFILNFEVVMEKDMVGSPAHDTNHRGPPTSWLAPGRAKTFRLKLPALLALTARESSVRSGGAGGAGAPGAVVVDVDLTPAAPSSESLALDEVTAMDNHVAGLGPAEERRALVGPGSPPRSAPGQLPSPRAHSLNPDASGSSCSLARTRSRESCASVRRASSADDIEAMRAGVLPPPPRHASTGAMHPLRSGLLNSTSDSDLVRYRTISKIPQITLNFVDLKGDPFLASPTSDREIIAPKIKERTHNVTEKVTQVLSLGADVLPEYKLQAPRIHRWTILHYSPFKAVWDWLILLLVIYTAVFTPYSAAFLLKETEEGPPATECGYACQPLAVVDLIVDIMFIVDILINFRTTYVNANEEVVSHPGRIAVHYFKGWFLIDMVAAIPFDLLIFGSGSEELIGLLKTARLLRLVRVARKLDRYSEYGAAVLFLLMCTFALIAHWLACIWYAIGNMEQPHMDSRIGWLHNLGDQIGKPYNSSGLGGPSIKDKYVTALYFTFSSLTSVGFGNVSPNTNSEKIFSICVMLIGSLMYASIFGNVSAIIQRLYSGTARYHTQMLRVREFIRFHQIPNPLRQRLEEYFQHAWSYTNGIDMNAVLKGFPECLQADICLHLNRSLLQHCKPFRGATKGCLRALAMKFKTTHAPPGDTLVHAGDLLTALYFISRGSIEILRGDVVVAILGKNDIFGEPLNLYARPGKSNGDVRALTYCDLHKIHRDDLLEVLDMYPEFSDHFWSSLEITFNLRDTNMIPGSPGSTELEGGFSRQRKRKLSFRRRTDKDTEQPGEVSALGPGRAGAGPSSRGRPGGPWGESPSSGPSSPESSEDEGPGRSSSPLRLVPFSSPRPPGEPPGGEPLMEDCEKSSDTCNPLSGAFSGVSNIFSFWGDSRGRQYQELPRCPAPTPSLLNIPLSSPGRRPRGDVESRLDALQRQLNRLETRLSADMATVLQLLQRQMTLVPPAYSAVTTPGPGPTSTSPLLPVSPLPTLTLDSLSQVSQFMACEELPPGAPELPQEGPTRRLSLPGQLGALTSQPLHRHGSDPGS

Row | SMILES | hERG current change (%, negative = inhibition) at 10uM
1 | COc1ccc(CNCC(O)(c2ccc(Cl)cc2)c2ccc(Cl)cc2)cc1 | -12%
2 | CCCc1cc(=O)[nH]c(SCC(=O)Nc2nonc2C)n1 | 4.4%
3 | COc1ccc(Cc2nc3ccc(C(=O)N(C)CCCN4CCOCC4)cc3o2)cc1 | 10%
4 | CCOC(=O)CSc1nnc(-c2ccco2)n1-c1ccccc1 | -27.6%
5 | CC(C)CCOP(=O)(c1ccc(N(C)C)cc1)C(O)c1ccc(Cl)cc1Cl (stereo not shown) | 0.259%
6 | CC(C)CCNc1nc(N)c([N+](=O)[O-])c(N2CCCCCC2)n1 | 12.1%
7 | CC(C)NC(=O)C1CCN(C(=O)C(C(=O)c2ccccc2)n2cc(Cl)ccc2=O)CC1 (stereo not shown) | 6.17%
8 | O=C(CN1CCC(C(=O)c2ccc3c(c2)OCCO3)CC1)Nc1ccccc1F | -0.724%
9 | O=C(Cn1cncn1)N/N=C/c1cc([N+](=O)[O-])ccc1O | 1.67%
10 | O=C(NCc1cccnc1)C1CCCCN1S(=O)(=O)c1ccc(F)cc1 (stereo not shown) | -20.9%
11 | c1ccc2c(CNc3ccc(CNc4ncn[nH]4)cc3)cccc2c1 | 1.99%
12 | CN(C)Cc1ccccc1Sc1ccc(Br)cc1 | -15.6%
13 | CC1(C)Cc2c(sc(NC(=O)c3ccc(S(=O)(=O)N4CCCCCC4)cc3)c2C#N)C(C)(C)N1 | -65.8%
14 | N#Cc1nc(-c2cccc3ccccc23)oc1NCCN1CCCCC1 | -36.2%
15 | FC(F)Oc1ccc(NC(=S)Nc2ccc3cn[nH]c3c2)cc1 | -79.5%
16 | COc1cccc(N2CCN(C(=O)c3oc4ccccc4c3NC(=O)Cc3ccc(OC)c(OC)c3)CC2)c1 | -14.1%
17 | CC1(C)CC(O)CC(C)(C)N1CC(O)COCc1ccccc1 (stereo not shown) | 11.7%
18 | O=S(=O)(Cc1ccccc1)Nc1ccc(F)cc1 | 7.05%
19 | COc1ccc(S(=O)(=O)N2CCCCCC2)cc1C(=O)NCc1ccc(C)cc1 | -29.1%
20 | CC1CC1C(=O)OCC(=O)Nc1ccccc1Oc1ccccc1 (stereo not shown) | 13.9%
21 | COC(=O)Cn1c(=O)cnc2ccccc21 | -2.96%
22 | Cn1nc(C(=O)Nc2nc3ccc(S(C)(=O)=O)cc3s2)ccc1=O | -20.7%
23 | CCOC(=O)C1CCN(C(=O)C2CCN(S(=O)(=O)CC)CC2)CC1 | -2.7%
24 | CCn1c(SCc2ccccc2)nnc1C1CCCCC1 | -11.2%
25 | CCOC(=O)c1cc(-c2cccnc2)nn1-c1ccccc1 | 9.52%
26 | CCOc1cc(CNCCCN2CCOCC2)cc(Br)c1OCc1ccccc1Cl.Cl | -64.9%
27 | CNC(=S)N/N=C/C1=CCC2CC1C2(C)C (stereo not shown) | -3.84%
28 | O=C(Cn1cc([N+](=O)[O-])cn1)NCc1ccccc1 | 20.9%

Row | SMILES | hERG current change (%, negative = inhibition) at 10uM
29 | CC(=O)N1CCN(c2ccc([N+](=O)[O-])cc2C=C2C(=O)NC(=O)NC2=O)CC1 | -56.6%
30 | Cc1cc2nc3n(c2cc1C)CC1CC(C(=O)NCCc2cccs2)N(C)C31 (stereo not shown) | -38.5%
31 | CCCc1cc(-c2ccc3c(c2)COc2c4ccccc4nn2-3)on1 | -21.4%
32 | COc1ccc(N(CC(=O)Nc2cccc(C(C)=O)c2)S(C)(=O)=O)cc1OC | -10.5%
33 | Cc1ccc2c(c1)N(Cc1ccc3c(c1)OCO3)C(=O)C(C)O2 (stereo not shown) | -13.5%
34 | COC(=O)c1nn(-c2ccc(-c3ccccc3)cc2)cc1O | -3.85%
35 | CCOC(=O)c1sc(=NC(=O)c2cccc(C)c2)n(C)c1C | 8.38%
36 | N=c1c2c(ncn1CCCO)Oc1cc(O)ccc1C2c1ccccc1 (stereo not shown) | -33.7%
37 | CN(C)c1ccc(/C=C(/NC(=O)c2ccccc2)C(=O)NCCN2CCOCC2)cc1 | 4.15%
38 | CC(C)(C)n1cnc2cc(NCc3ccccc3O)ccc21 | -10.1%
39 | COc1ccc(C(=S)N2CCOCC2)cc1OC(=O)c1ccc([N+](=O)[O-])cc1[N+](=O)[O-] | -52%
40 | CCOC(=O)CNC(=O)CSc1nnc(-c2cccc(OC)c2)n1CC | 7.24%
41 | O=c1ccc2ccccc2n1Cc1cccc(F)c1 | 9.61%
42 | O=[N+]([O-])c1ccc(NCc2ccccc2)c2nonc12 | 19.7%
43 | COc1ccc(-c2cc3ccccc3n2CC(O)CN2CCOCC2)cc1 (stereo not shown) | -13.5%
44 | COc1cccc(=O)c2c(C)n(C)c(C)c12 | -24.7%
45 | CNc1oc(-c2ccc(Cl)cc2)nc1C#N | -4.17%
46 | CN(C)/C=C/C(=O)c1ccn(S(=O)(=O)c2ccccc2)c1 | 23.6%
47 | CCOC(=O)c1c(NC(=O)CN(C)C)sc(C(=O)N(CC)CC)c1C.O=C(O)C(=O)O | -17.6%
48 | Br.CC(C)(C)c1cc(C2=CSC3=NCCN23)cc(C(C)(C)C)c1O | -76.2%
49 | CCn1cc(CN2CCC(C(=O)Nc3ccc(Oc4cccnc4)cc3)CC2)cn1 | -19%
50 | NC(=O)CC1C(=O)N(c2ccc(Cl)cc2)C(=S)N1NC(=O)c1cccc(F)c1 (stereo not shown) | 15.3%
51 | Cn1c(N)c(C(=O)COC(=O)CCC2CCCCC2)c(=O)n(C)c1=O | -73.6%
52 | CCOc1ccc(S(=O)(=O)N(CC(=O)NCc2cccnc2)c2ccc(C)cc2)cc1 | -66.9%
53 | CSc1ccc(/C=C(/NC(=O)c2ccccc2)C(=O)N2CCN(C)CC2)cc1 | -75.9%
54 | c1ccc(-c2nnc(SCc3nc4ccccc4[nH]3)n2Cc2ccco2)nc1 | -8.18%
55 | Cc1cccc(-n2ncc3c2CCCC3NC(=O)CCN2Cc3ccccc3C2=O)c1C (stereo not shown) | 2.55%
